In PubChem BioAssay AID624481 (The Scripps Research Institute Molecular Screening Center, 2012):
Values without a mark were called inactive. Calls of active or inactive are those of the source. Rule as the data show it: active = inhibition above about 50%; inactive = the rest.

Biological target: Prolyl endopeptidase-like (Mus musculus) (UniProt Q8C167)
Assay: purified PREPL inhibitors, PREPL inhibitor project, biochemical, gel-based competitive ABPP, fluorescence, HTS hits (AID 624481)
Conditions: at 20 µM, hits give high values

Chain of Prolyl endopeptidase-like (Mus musculus) (Q8C167 whole entry, looked up): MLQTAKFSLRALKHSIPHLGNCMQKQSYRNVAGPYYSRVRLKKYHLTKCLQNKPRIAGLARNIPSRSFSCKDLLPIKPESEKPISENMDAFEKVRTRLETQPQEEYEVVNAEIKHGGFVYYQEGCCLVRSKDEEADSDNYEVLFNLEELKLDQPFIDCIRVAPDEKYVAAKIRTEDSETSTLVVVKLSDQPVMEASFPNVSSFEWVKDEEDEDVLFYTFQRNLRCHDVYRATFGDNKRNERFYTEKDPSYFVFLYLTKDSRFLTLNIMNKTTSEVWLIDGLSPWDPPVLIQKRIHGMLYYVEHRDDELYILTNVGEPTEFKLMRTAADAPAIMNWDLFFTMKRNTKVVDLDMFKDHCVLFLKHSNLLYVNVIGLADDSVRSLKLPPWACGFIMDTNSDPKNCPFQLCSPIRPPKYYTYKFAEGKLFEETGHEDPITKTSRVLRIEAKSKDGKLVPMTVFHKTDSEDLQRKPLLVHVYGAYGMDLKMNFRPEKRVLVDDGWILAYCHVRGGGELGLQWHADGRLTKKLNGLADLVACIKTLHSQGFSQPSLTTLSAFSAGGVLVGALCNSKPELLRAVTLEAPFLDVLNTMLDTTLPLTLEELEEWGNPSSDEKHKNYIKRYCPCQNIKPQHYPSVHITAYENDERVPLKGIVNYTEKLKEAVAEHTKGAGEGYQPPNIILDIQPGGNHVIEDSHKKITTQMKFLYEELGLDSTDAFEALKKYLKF

| Structure (SMILES) | inhibition |
| --- | --- |
| COc1ccc(CCNC(=O)c2cc3c(=O)n4cccc(C)c4nc3n(CCCN3CCOCC3)c2=N)cc1 | -87% |
| Nc1nn(-c2ccccc2)c(N)c1N=Nc1cccc(F)c1 | 0% |
| C=CC[n+]1c(/C=C2\C=Cc3cc(C)ccc3N2CC)ccc2ccccc21 | -26% |
| CC(=O)N1CCN(c2ccc(NCc3ccc(-c4cccc(Cl)c4)o3)cc2)CC1 | 39% |
| O=c1[nH]c2ccc(NCc3ccccc3OCc3ccc(Cl)cc3)cc2[nH]1 | -43% |
| Cc1ccc(C2CC(c3cccc(C)c3)n3nc(N)nc3N2)cc1 (configuration not stated) | -40% |
| C#CCOCCOCCOCCNc1nc(N2CCN(C(=O)CCCCCCCCCCNC(=O)[C@H](CCCCN)n3cc(CCO)nn3)CC2)nc(N2CCN(C(=O)CCCCCCCCCCNC(=O)[C@H](CCCCN)n3cc(C[C@@H](C)CC)nn3)CC2)n1 | -141% |
| COc1ccc(C)cc1Nc1n[n+](-c2ccccc2)c(-c2ccc(OC)c(OC)c2OC)s1 | -41% |
| CN(C)c1ccc(NC(=O)c2cccc(C(=O)Nc3ccc(N(C)C)cc3)n2)cc1 | -170% |
| CN(C)c1nc(-c2ccccn2)nnc1-c1ccccc1 | -28% |
| CCc1ccc(CNc2ccc3c(c2)ncn3C(C)(C)C)cc1 | -36% |
| COc1cc(NC(=O)CN2CCN(c3ccccc3F)CC2)c(C)cc1[N+](=O)[O-] | -92% |
| CCc1ccc(Nc2n[n+](-c3ccccc3)c(-c3ccc(N(CC)CC)cc3)s2)cc1 | -100% |
| CN1CCc2c(sc3c2C(=O)NC(c2cn(Cc4ccccc4)c4ccccc24)N3)C1 (configuration not stated) | 7% |
| CCN(C(=O)CN1CCN(S(=O)(=O)c2cc(Cl)ccc2Cl)CC1)c1c(N)n(Cc2ccccc2)c(=O)[nH]c1=O | 99% (active) |
| c1ccc(CNc2nc(-c3ccccn3)nc3ccccc23)cc1 | -89% |
| Cc1cccc(C2CC(c3ccc(F)cc3)Nc3nc(N)nn32)c1 (configuration not stated) | -26% |
| COc1ccc(C2CC(c3cccc(OC)c3)n3nc(N)nc3N2)cc1 (configuration not stated) | -18% |
| CN(C)c1ccc(C(CN)c2c[nH]c3ccccc23)cc1 (configuration not stated) | -86% |

| Structure (SMILES) | inhibition |
| --- | --- |
| C#CCOCCOCCOCCNc1nc(N2CCN(C(=O)CCCCCCCCCCNC(=O)[C@H]([C@@H](C)CC)n3cc(CCCCCN)nn3)CC2)nc(N2CCN(C(=O)CCCCCCCCCCNC(=O)[C@H](CO)n3cc(CCCCCN)nn3)CC2)n1 | -61% |
| c1cncc(CNc2ccc3c(c2)OCO3)c1 | -50% |
| C#CCOCCOCCOCCNc1nc(N2CCN(C(=O)CCCCCCCCCCNC(=O)Cn3cc(CCCCCN)nn3)CC2)nc(N2CCN(C(=O)CCCCCCCCCCNC(=O)Cn3cc(CCCCCN)nn3)CC2)n1 | -99% |
| Cc1ccc(C2=CC(c3ccc(N(C)C)cc3)n3nnnc3N2)cc1 (configuration not stated) | -77% |
| C[C@H]1CN([C@@H](C)CO)C(=O)Cc2cc(NC(=O)CCN3CCOCC3)ccc2O[C@@H]1CN(C)Cc1ccc(Oc2ccccc2)cc1 | -27% |
| C(=NNc1nc2ccccc2[nH]1)c1c[nH]c2ccccc12 | 36% |
| O=C(COc1ccccc1Cl)Nc1ccc(N2CCN(C(=O)c3ccccc3)CC2)cc1 | -61% |
| CC(=O)N1CCN(c2ccc(NCc3ccc(-c4ccc(Br)cc4)o3)cc2)CC1 | -23% |
| CC[C@@H](C)[C@@H]1CN([C@@H](CN2CCC[C@H]2CN2C(N)=NC[C@H]2C(C)C)C(C)C)C(=N)N1CCCC1CCCC1 | -53% |
| CN(C)c1ccc(C(CNC(=O)c2ccccc2)c2c[nH]c3ccccc23)cc1 (configuration not stated) | 13% |
| Cc1ccc(S(=O)(=O)Nc2ccc3c(c2)CC(=O)N([C@H](C)CO)C[C@H](C)[C@H](CN(C)Cc2ccc4c(c2)OCO4)O3)cc1 | 9% |
| CN(C)CCCNc1cc(C(C)(C)C)nc2c(-c3ccccc3)cnn12 | -34% |
| C#CCOCCOCCOCCNc1nc(N2CCN(C(=O)CCCCCCCCCCNC(=O)[C@H](CCCCN)n3cc(CCO)nn3)CC2)nc(N2CCN(C(=O)CCCCCCCCCCNC(=O)[C@H](CCCN=C(N)N)n3cc(C[C@@H](C)CC)nn3)CC2)n1 | -34% |
| COc1ccc(C=NNc2cc(C)nc3ccc(OC)cc23)c(OC)c1 | 6% |
| CC(C)Nc1ccc(Nc2ccnc3cc4ccccc4cc23)cc1 | -11% |
| CNC(=S)N1N=C(c2ccc(C)cc2)CC1c1ccc(N(C)C)cc1 (configuration not stated) | -85% |
| Cc1cccn2c(=O)c3cc(C(=O)NCCc4ccccc4)c(=N)n(CCCn4ccnc4)c3nc12 | -33% |
| CCC(=O)c1ccc2c(c1)N(CCCN(C)C)c1ccccc1S2 | 9% |
